Source: PubChem BioAssay (NCATS)
Results filed as inconclusive are left out. Activity calls are given as the source filed them. Unless noted, calls come from the whole dose curve; as a rule, active = well fitted cell-killing curve with a large enough effect; inconclusive = small, poorly fitted or top-dose-only effect, or effect the other way; inactive = no such curve, though single readings can be large or run the other way.

What was measured:
[1] = Quantitative High-Throughput drug screen in 47 multiple myeloma cell lines against the NCATS MIPE library collection: OPM1_PLB cell viability assay (AID 1918989); note: nearly all actives have a fitted effect of over 40% in size; note: potency is the fitted concentration of half-maximal effect
Outline: (§1)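 Readout: median RLU from CellTiter-Glo after 5 min at room temperature. Preceding step was 48 h drug treatment of 500 cells/well at 37 °C, 5% CO2, with DMSO-only and media-only control wells.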

[2] = Quantitative High-Throughput drug screen in 47 multiple myeloma cell lines against the NCATS MIPE library collection: U266_ATCC cell viability assay (AID 1919864);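 note: 0% = media-only wells without cells and 100% = DMSO-only wells; nearly all actives have a fitted effect of over 35% in size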
Outline: as §1

[3] = Quantitative High-Throughput drug screen in 47 multiple myeloma cell lines against the NCATS MIPE library collection: VP6_DJ cell viability assay (AID 1919867); note: nearly all actives have a fitted effect of over 40% in size; note: potency is the fitted concentration of half-maximal effect
Outline: as §1

[4] = Quantitative High-Throughput drug screen in 47 multiple myeloma cell lines against the NCATS MIPE library collection: UTMC2_PLB cell viability assay (AID 1919868); conditions: CellTiter-Glo ATP luminescence, 48 h; viability (% of DMSO control): at 45.8 µM (top of the series) unless noted; note: nearly all actives have a fitted effect of over 55% in size; note: potency is the fitted concentration of half-maximal effect;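 for viability (% of DMSO control): 100% = DMSO-only wells and 0% = media-only wells without cells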
Outline: as §1

[5] = Quantitative High-Throughput drug screen in 47 multiple myeloma cell lines against the NCATS MIPE library collection: RPMI8226_ATCC cell viability assay (AID 1919871); note: nearly all actives have a fitted effect of over 30% in size; note: potency is the fitted concentration of half-maximal effect
Outline: as §1

[6] = Quantitative High-Throughput drug screen in 47 multiple myeloma cell lines against the NCATS MIPE library collection: OPM2_DSMZ cell viability assay (AID 1919872); note: nearly all actives have a fitted effect of over 30% in size; note: potency is the fitted concentration of half-maximal effect
Outline: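 qHTS of the MIPE 4.0 collection: 500 myeloma cells/well, 48 h drug exposure at 37C in 5% CO2, then CellTiter-Glo for 5 min at room temperature before luminescence reading.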

[7] = Quantitative High-Throughput drug screen in 47 multiple myeloma cell lines against the NCATS MIPE library collection: KMS11_JCRBsus cell viability assay (AID 1919873); note: nearly all actives have a fitted effect of over 50% in size; note: potency is the fitted concentration of half-maximal effect
Outline: as §1

[8] = Quantitative High-Throughput drug screen in 47 multiple myeloma cell lines against the NCATS MIPE library collection: KMS28BM_JCRB cell viability assay (AID 1919874); note: nearly all actives have a fitted effect of over 35% in size; note: potency is the fitted concentration of half-maximal effect
Outline: as §1

[9] = qHTS drug screen for cell cycle checkpoint inhibitors in PARPi-resistant BRCA-mutant ovarian cancer cell lines. (AID 1963452; calls by dose curve); conditions: PEO1/OlaR viability, CellTiter-Glo luminescence, 96 h, stronger effect = lower value
Outline: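 PEO1, PEO4 and PEO1/OlaR ovarian cancer cells, 600 per well, exposed 96 h at 37C to a dilution series. Viability read by CellTiter-Glo luminescence, normalized to DMSO and empty wells; activity summarized as Z-AUC.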

[10] = qHTS for identification of novel therapeutic agents for treatment of microphthalmiaassociated transcription factor (MiT) renal cell carcinoma (RCC) (AID 1963991; calls by dose curve; note: potency is the fitted concentration of half-maximal effect); conditions: CellTiter-Glo, 48 h; for Potency: active = Z-AUC below -0.8 in all three lines; for z-score: stronger effect = lower value
Outline: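 Viability of three TFE3-fusion renal carcinoma lines measured by CellTiter-Glo after 48 h treatment with each of 1912 compounds at 11 concentrations. Responses scaled between DMSO (100%) and empty wells (0%) before curve fitting.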

[11] = Quantitative High-Throughput drug screen in 47 multiple myeloma cell lines against the NCATS MIPE library collection: OCIMY7_PLB cell viability assay (AID 1918987); note: nearly all actives have a fitted effect of over 65% in size; note: potency is the fitted concentration of half-maximal effect
Outline: as §1

[12] = Quantitative High-Throughput drug screen in 47 multiple myeloma cell lines against the NCATS MIPE library collection: OCIMY5_PLB cell viability assay (AID 1918988); note: potency is the fitted concentration of half-maximal effect; nearly all actives have a fitted effect of over 65% in size
Outline: as §1

[13] = Quantitative High-Throughput drug screen in 47 multiple myeloma cell lines against the NCATS MIPE library collection: XG1_PLB cell viability assay (AID 1919866); note: nearly all actives have a fitted effect of over 35% in size; note: potency is the fitted concentration of half-maximal effect
Outline: as §1

[14] = Quantitative High-Throughput drug screen in 47 multiple myeloma cell lines against the NCATS MIPE library collection: SKMM1_PLB cell viability assay (AID 1919863); conditions: SKMM1 myeloma viability, CellTiter-Glo ATP, 48 h; viability: stronger effect = lower value; note: nearly all actives have a fitted effect of over 35% in size; note: potency is the fitted concentration of half-maximal effect
Outline: as §1

[15] = Quantitative High-Throughput drug screen in 47 multiple myeloma cell lines against the NCATS MIPE library collection: XG6_PLB cell viability assay (AID 1919865); note: nearly all actives have a fitted effect of over 40% in size; note: potency is the fitted concentration of half-maximal effect
Outline: as §1

[16] = Quantitative High-Throughput drug screen in 47 multiple myeloma cell lines against the NCATS MIPE library collection: PE2_PLB cell viability assay (AID 1919869); note: nearly all actives have a fitted effect of over 35% in size; note: potency is the fitted concentration of half-maximal effect
Outline: as §1

[17] = Quantitative High-Throughput drug screen in 47 multiple myeloma cell lines against the NCATS MIPE library collection: PCM6_Riken cell viability assay (AID 1919870); note: nearly all actives have a fitted effect of over 30% in size; note: potency is the fitted concentration of half-maximal effect
Outline: as §1

[18] = measured here: PEO1 parental Z-AUC
[19] = TFE3-RCC UOK109 viability, measured here: UOK109 Z-AUC
[20] = TFE3-RCC viability, measured here: UOK124 Z-AUC
[21] = TFE3-RCC viability, measured here: UOK145 Z-AUC

In the case of `NC(=O)c1cccc2cn(-c3ccc([C@@H]4CCCNC4)cc3)nc12`, the Potency [1] is reported as “inactive”, the Potency [2] is reported as “inactive” and the Potency [3] is reported as 18.7 µM (active). The Potency [4] was “inactive”, the Potency [5] was “inactive” and the Potency [6] was “inactive”. For the same molecule, the Potency [7] was “inactive”, the Potency [8] was “inactive” and the Z-AUC [9] was 0.523 (inactive). For the same molecule, the Z-AUC [9, 18] was -0.0942 and the Z-AUC ([9]; measured here: PEO4 Z-AUC) was 0.435.
For `CS(=O)(=O)N1CCN(Cc2cc3nc(-c4cccc5[nH]ncc45)nc(N4CCOCC4)c3s2)CC1`, the Potency [5] was 0.264 µM (active), the Z-AUC [9] was 0.0585 (inactive) and the Z-AUC [9, 18] was 0.321. The Z-AUC ([9]; measured here: PEO4 Z-AUC) was 0.781, the Potency ([10]; TFE3-RCC UOK109 viability) was 0.105 µM (active) and the z-score [10, 19] was -1.55. For the same molecule, the z-score [10, 20] was -1.58 and the z-score [10, 21] was -1.5.
For `Cc1c(Cn2c(C)nc3c(C(=O)O)cc(N4CCOCC4)cc32)cccc1C(F)(F)F`, the Potency [11] was 0.264 µM (active), the Potency [12] was 8.33 µM (active) and the Potency [2] was “inactive”. The Potency [13] was 0.743 µM (active), the Potency [3] was 4.18 µM (active) and the Potency [5] was “inactive”. For the same molecule, the Potency [6] was “inactive”, the Potency [7] was “inactive” and the Potency [8] was “inactive”. For the same molecule, the Z-AUC [9] was 0.672 (inactive), the Z-AUC [9, 18] was 0.875 and the Z-AUC ([9]; measured here: PEO4 Z-AUC) was 0.3.
In the case of `O=C(O)Cn1nnc(-c2cc(N3CCC(Oc4cc(F)ccc4Br)CC3)no2)n1`, the Potency [1] is reported as “inactive”, the viability [14] is reported as 126% (inactive) and the Potency [15] is reported as “inactive”. For the same molecule, the Potency [13] was “inactive”, the Potency [3] was “inactive” and the Potency [16] was “inactive”. The Potency [17] was “inactive”, the Potency [5] was “inactive” and the Potency [7] was “inactive”. For the same molecule, the Potency [8] was “inactive”, the Z-AUC [9] was -0.81 (inactive) and the Z-AUC [9, 18] was -0.799. It also gave a Z-AUC ([9]; measured here: PEO4 Z-AUC) of -1.41.
In the case of `Cn1cc(-c2ccncc2)c(-c2ccc(OCc3ccc4ccccc4n3)cc2)n1`, the Potency [11] is reported as 10.5 µM (active), the Potency [12] is reported as 16.6 µM (active) and the Potency [1] is reported as 10.5 µM (active). The Potency [15] was 5.9 µM (active), the Potency [3] was 5.26 µM (active) and the Potency [16] was 5.9 µM (active). For the same molecule, the Potency [5] was 6.62 µM (active), the Potency [7] was 8.33 µM (active) and the Z-AUC [9] was 0.205 (inactive). The Z-AUC [9, 18] was -0.209 and the Z-AUC ([9]; measured here: PEO4 Z-AUC) was 0.0189.
For `CS(=O)(=O)c1ccc(-c2cnc(N)c(C(=O)Nc3ccccc3)n2)cc1`, the Potency [11] was 1.66 µM (active), the Potency [12] was 2.64 µM (active) and the Potency [3] was “inactive”. The Potency [5] was “inactive”, the Potency [6] was “inactive” and the Potency [8] was “inactive”. For the same molecule, the Z-AUC [9] was -0.54 (inactive), the Z-AUC [9, 18] was -0.901 and the Z-AUC ([9]; measured here: PEO4 Z-AUC) was -1.14. It also gave a z-score [10, 19] of 0.172, a z-score [10, 20] of 0.911 and a z-score [10, 21] of 0.761.
With `C=CC(=O)N1CCC[C@@H](n2nc(-c3ccc(Oc4ccccc4)cc3)c3c(N)ncnc32)C1` the Potency [5] was 20.9 µM (active), the Z-AUC [9] was 0.296 (inactive) and the Z-AUC [9, 18] was 0.501. It also gave a Z-AUC ([9]; measured here: PEO4 Z-AUC) of 0.517.
For `CC(=O)SC[C@@H](C)C(=O)N1CCC[C@H]1C(=O)N[C@@H](Cc1ccccc1)C(=O)O`, the Potency [11] was “inactive”, the Potency [1] was “inactive” and the viability [14] was 151% (inactive). The Potency [13] was “inactive”, the Potency [16] was “inactive” and the Potency [17] was “inactive”. The Potency [5] was “inactive”, the Potency [7] was “inactive” and the Potency [8] was “inactive”. For the same molecule, the Z-AUC [9] was 0.0192 (inactive), the Z-AUC [9, 18] was -0.242 and the Z-AUC ([9]; measured here: PEO4 Z-AUC) was -0.303.
In the case of `NCC(=O)Nc1ccc(-n2nc(C(F)(F)F)cc2-c2ccc3c(ccc4ccccc43)c2)cc1`, the Potency [11] is reported as 16.6 µM (active), the Potency [12] is reported as 29.6 µM (active) and the Potency [1] is reported as 18.7 µM (active). The Potency [14] was 37.2 µM (active), the Potency [15] was 18.7 µM (active) and the Potency [13] was 16.6 µM (active). The Potency [3] was 18.7 µM (active), the Potency [16] was 20.9 µM (active) and the Z-AUC [9] was 0.362 (inactive). For the same molecule, the Z-AUC [9, 18] was -0.764 and the Z-AUC ([9]; measured here: PEO4 Z-AUC) was -0.389.
For `Cc1nc2cnc3ccc(C#Cc4cccnc4)cc3c2n1-c1ccc(C(C)(C)C#N)cc1`, the Potency [11] was 0.105 µM (active), the Potency [12] was 6.62 µM (active) and the Potency [1] was 0.0526 µM (active). The Potency [14] was 3.72 µM (active), the Potency [15] was 0.0105 µM (active) and the Potency [13] was 0.0105 µM (active). For the same molecule, the Potency [3] was 0.0743 µM (active), the Potency [4] was 0.0209 µM (active) and the Potency [16] was 0.0132 µM (active). For the same molecule, the Potency [17] was 0.0662 µM (active), the Potency [5] was 0.0833 µM (active) and the Potency [6] was 0.187 µM (active). For the same molecule, the Potency [8] was 0.372 µM (active), the Z-AUC [9] was -0.114 (inactive) and the Z-AUC [9, 18] was -0.259. For the same molecule, the Z-AUC ([9]; measured here: PEO4 Z-AUC) was -0.412, the Potency ([10]; TFE3-RCC UOK109 viability) was 0.118 µM (active) and the z-score [10, 19] was -1.96. It also gave a z-score [10, 20] of -4.34 and a z-score [10, 21] of -2.15.
